PKM2 act = activators of human pyruvate kinase M2. Potency, µM (highest dose often 57.5 µM), for the others: top-dose activation, hits mostly activators. purified PKM2, Kinase-Glo ATP luminescence, activation; response scale: 0% is enzyme alone, no compound. hit rate 0.34% among 260,000. AID 1631; also: potency is read from the fitted curve at half-maximal effect; nearly all actives have a fitted effect of over 55% in size
Target sequence (P14618 whole entry, looked up): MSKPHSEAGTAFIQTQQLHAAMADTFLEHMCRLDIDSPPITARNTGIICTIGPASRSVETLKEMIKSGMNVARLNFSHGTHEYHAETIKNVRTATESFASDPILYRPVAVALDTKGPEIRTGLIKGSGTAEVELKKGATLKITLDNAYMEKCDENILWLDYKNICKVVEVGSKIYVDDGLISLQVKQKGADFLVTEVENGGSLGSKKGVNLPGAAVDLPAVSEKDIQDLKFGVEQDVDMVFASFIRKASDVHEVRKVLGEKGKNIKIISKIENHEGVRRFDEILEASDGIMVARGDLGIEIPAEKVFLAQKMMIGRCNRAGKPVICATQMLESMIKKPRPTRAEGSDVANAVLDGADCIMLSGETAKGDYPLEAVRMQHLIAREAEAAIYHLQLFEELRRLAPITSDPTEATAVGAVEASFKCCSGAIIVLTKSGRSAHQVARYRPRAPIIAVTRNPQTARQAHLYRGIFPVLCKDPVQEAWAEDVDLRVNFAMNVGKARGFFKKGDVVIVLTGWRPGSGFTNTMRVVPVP
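hPK-M2, >95% pure; 0.1 mM ADP / 0.5 mM PEP final; imidazole pH7.2 buffer w/ 7 mM MgCl2, 50 mM KCl; 1 h RT; Kinase-Glo lum. Intermediate enzyme activity for dual inhibitor/activator qHTS.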
GALK inh = inhibitors of human galactokinase; P51570; Purified GALK, Kinase-Glo residual ATP luminescence; Potency, µM (series often up to 57.5 µM), without a hit: at the highest dose activity change, negative = inhibition, actives largely listed as inhibitors; hit rate 0.007% among 270,000; AID 1868; also: potency is read from the fitted curve at half-maximal effect
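GALK at 5 nM final was combined with compound, 35 uM ATP and 100 uM galactose in HEPES pH8.0 with MgCl2 and DTT. The reaction ran one hour at room temperature before luminescent ATP detection.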
rTrxR1 inhibitor = blocks rat thioredoxin reductase 1; O89049; AID 588453; recombinant rTrxR1, NADPH fluorescence consumption, selenite substrate; hit rate 1% among 390,000; Potency, µM (top dose mostly 114 µM), without a hit: top-dose activity change, negative = inhibition, usual class: inhibitors; also: potency is read from the fitted curve at half-maximal effect; nearly all actives have a fitted effect of over 65% in size
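Rat TrxR1 (90 nM in the dispensed reagent) was pre-reduced with 400 uM NADPH for 5 min at room temperature, then incubated with compound for 15 min. After 400 uM selenite was added, NADPH fluorescence (Ex 340/Em 450 nm) was followed for 8 min.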
TrxR1 substrate = is turned over as a substrate by rat TrxR1 | O89049 | purified TrxR1 substrate turnover, NADPH consumption readout | Potency, µM (top dose mostly 114 µM), for the others: top-dose activity change, negative = substrate turnover | hit rate 0.01% among 390,000; also: potency is read from the fitted curve at half-maximal effect; nearly all actives have a fitted effect of over 50% in size
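Rat TrxR1, dispensed at 90 nM, was prereduced with 400 uM NADPH (final) for 5 min at ~22 deg C, then incubated with compound 15 min before 400 uM selenite. A first-read NADPH fluorescence drop versus no-compound background flagged substrates.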
PI4K2A inh = inhibitors of human PI4K2A; Q9BTU6; purified PI4K2A, ADP-Glo luminescence, 1 h; active compounds read low; activity change, negative = inhibition, % at 76.9 µM; hit rate 0.13% among 420,000; AID 1346378; in the data active = activity change below about -50%; inconclusive = mostly about -30% to -49%;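 also: -100% = wells without enzyme as full effect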
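In this quantitative HTS, ADP production by PI4K2A was quantified luminescently after 1 h at ambient temperature; 100 microM adenosine served as plate-quality control.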
An asterisk follows results filed as active; ? = inconclusive; nt = not tested or not shown; [ ] = another dose, or the depositor's remark. Hits are enriched below; roughly 1.2% of the tested compounds scored in any of these assays. Unless noted, calls follow the shape of the dose curve; as a rule, active = well fitted curve in the direction sought with a large enough effect; inconclusive = small, poorly fitted or top-dose-only effect, or another doubt; inactive = no such curve, though single readings can be large; an effect the other way counts as inactive or inconclusive. Unless noted, % is scaled to controls: 0 for no effect and ±100 for the full control effect.

SMILES | PKM2 act | GALK inh | rTrxR1 inhibitor | TrxR1 substrate | PI4K2A inh
Cc1cc(C)nc(SCC(=O)NC(=O)c2ccccc2O)n1 | nt | nt | 13µM* | -4%[57.1 µM] | 4
COc1ccc(C2C(C(=O)Nc3ccc(C)c(C)c3)CCC(=O)N2c2ccc(OC)cc2)cc1 (stereo unspecified) | nt | nt | nt | nt | 0
C=C(CN(C)C)C(=O)c1ccc(OC2OC(COC(C)=O)C(OC(C)=O)C(OC(C)=O)C2OC(C)=O)cc1 (stereo unspecified) | nt | nt | 2.8µM* | 9%[11.4 µM] | -2
COC(=O)[C@]12CCCCC=C1N(Cc1cccc3ccccc13)C(=O)[C@H](CC(=O)NCc1cccs1)C2 | nt | nt | nt | nt | 3
O=C(O)CCC(=O)N1CCN(S(=O)(=O)c2cccs2)CC1 | 4% | -2% | -9% | -10% | -4
CCOC(=O)c1cnc2ccc(C(=O)OC)cc2c1NCCCN1CCOCC1 | 0% | 3% | -73% | 8%[57.1 µM] | -2
O=C(NC1CCCCC1)c1cnn2c(C(F)(F)F)cc(-c3ccco3)nc12 | 2% | 1% | 3.5µM* | 15% | 1
CN1CCN/C1=C(/C(Cl)=C(Cl)Cl)[N+](=O)[O-] | 10% | 8% | 3.2µM* | 8%[57.1 µM] | -13
CCc1ccc(-n2c(=O)c3c4c(sc3n(Cc3cc(=O)n5c(C)cccc5n3)c2=O)CCC4)cc1 | nt | nt | 3% | 3% | 1
O=[N+]([O-])c1cc(S(=O)(=O)N2CCCC2)ccc1O | -9% | -1% | 11%[57.1 µM] | -10% | 3
NS(=O)(=O)c1cc(C(=O)OCC(=O)Nc2ccccc2[N+](=O)[O-])ccc1Cl | -1% | 0% | -2%[57.1 µM] | 3%[57.1 µM] | -4
Cc1ccc(NC(=O)CN2C(=O)CC(c3ccco3)Sc3ccccc32)cc1Cl (stereo unspecified) | nt | nt | 18% | 0% | -3
O=C(CSc1nnc(C2CCCCC2)n1Cc1ccccc1)NCc1ccco1 | 0% | 2% | 45µM* | -3% | -16
CC(C)Cc1nnc(NS(=O)(=O)c2ccc([N+](=O)[O-])cc2)s1 | 0% | -1% | 8%[57.1 µM] | -11% | 0
Cc1cc(N2CCCC2)nc2ccc(NC(=S)NC(C)C)cc12 | 1% | 2% | 7.9µM* | 33% | -3
CC[N+]1(C)CCC(O)(/C=C/c2ccccc2)C(C(=O)/C=C/c2ccccc2)C1 (stereo unspecified) | nt | nt | 0.32µM* | 11%[11.4 µM] | 9
Cn1ncc2cc(NC(=S)NC(=O)c3ccccc3)ccc21 | -1% | -1% | 25µM* | -10% | -9
Cc1ccccc1Cn1cc(CN2[C@@H](CC(C)C)COc3cccc(F)c3S2(=O)=O)nn1 | nt | nt | nt | nt | -1
O=C1C=CC(=O)N1c1cccc(-c2ccccc2)c1 | 3.2µM* | -2% | 2.5µM* | 7%[57.1 µM] | 8
COc1ccc(C2NC(Cc3ccccc3)(C(=O)O)C3C(=O)N(c4ccccc4OC)C(=O)C23)cc1 (stereo unspecified) | -2% | -1% | 56µM* | 7% | 4
C/C=C1\COC(C(=O)NCc2ccccc2)(C(F)(F)F)C=C1C=C(C)C (stereo unspecified) | nt | nt | 3.2µM* | 0% | -2
CCOC(=O)c1ccc(N2C(=O)CC(Sc3nc(C)cc(C)n3)C2=O)cc1 (stereo unspecified) | 3% | 5% | 13% | 4% | -1
CN(C)/C=C1/C(=O)N(c2ccc([N+](=O)[O-])cc2)N=C1c1ccccc1 | -2% | 1% | nt | nt | nt
Nn1c(SCC(=O)Nc2cccc3ccccc23)nnc1-c1cc(-c2ccc(Cl)cc2)n[nH]1 | nt | nt | nt | nt | -11
CCOC(=O)[C@@]12CCCC3=C1N(CCC3)C(=O)[C@H]2CC(=O)NCC1CCCCC1 | nt | nt | nt | nt | -17
SMILES | PKM2 act | GALK inh | rTrxR1 inhibitor | TrxR1 substrate | PI4K2A inh
Cc1cc(C(c2nnnn2Cc2ccccc2)N2CCOCC2)c(C)n1-c1ccc2c(c1)OCO2 (stereo unspecified) | 23% | 2% | 7.9µM* | 7% | 1
CN1CCN(c2ccc(NC(=S)NC(=O)/C=C/c3ccco3)cc2)CC1 | -1% | -1% | -22% | -8% | -6
CS(=O)(=O)Nc1ccc(C2=NN(C(=O)c3ccco3)C(c3ccc(F)cc3)C2)cc1 (stereo unspecified) | 13µM* | -1% | 13% | -2% | -8
Cc1ccc(/C=C/C(=O)NCCc2ccccc2)o1 | 1%[11.5 µM] | -9% | 14µM* | 5% | -1
C/C(=N/NS(=O)(=O)c1ccc(Cl)cc1)c1ccncc1 | -9% | 4% | 25µM* | 2% | 0
CC(=O)c1sc(N/N=C2\CC3CC2C(C)C3(C)C)nc1C (stereo unspecified) | 26% | -2% | 11µM* | -6% | 0
CCC(C)[C@@H](NC(=O)OC(C)(C)C)c1nnc(S(=O)(=O)Cc2cccc(C)c2)o1 (stereo partly specified) | 14% | -2% | 1.8µM* | -15% | 45
O=C1C=CC(=Nc2cccc3c2C(=O)c2ccccc2-3)O1 | nt | nt | 4%[2.29 µM] | -5%[57.1 µM] | -19
COc1ccc(N2CC(NC(=O)/C=C\c3ccccc3)CC2=O)cc1OC (stereo unspecified) | nt | nt | 11%[57.1 µM] | 5%[57.1 µM] | -5
CCOC(=O)C1CCN(Cc2ccc(O)c3ncccc23)CC1 | -1% | -1% | 7.1µM* | 8% | -4
O=C(Nc1ccc(Cc2ccncc2)cc1)C1CCC(N2C(=O)C3C4C=CC(C5CC45)C3C2=O)CC1 (stereo unspecified) | -4% | -5% | 0% | -8% | -11
Cc1cc(C)n2cc(CSc3nnnn3-c3ccccc3)nc2n1 | 8.9µM* | 1% | 2% | 8% | 0
O=C(NC1CCCC1)C(c1ccc(Cl)cc1)N(Cc1ccc(F)cc1)C(=O)CCl (stereo unspecified) | 3% | 1% | 13µM* | 4% | -2
CCCN(CCC)C1CC(=O)N(Cc2ccccc2)C1=O (stereo unspecified) | 16% | 4% | 20µM* | 7% | 0
CCOC(=O)c1c(NC(=O)CSc2cn(CCNC(=O)c3ccccc3OC)c3ccccc23)sc2c1CCC2 | nt | nt | 20% | 11% | 3
CCCN(CCC)C(=O)c1cc([N+](=O)[O-])cc2c1-c1ccc([N+](=O)[O-])cc1C2=C(C#N)C#N | 3% | -2% | 13µM* | -8% | 1
Cc1ccnc(SCc2cc(=O)c(OC(=O)c3ccc(S(=O)(=O)N4CCCC4)cc3)co2)n1 | ? | 2% | 28µM* | 3% | 13
C#CCOCCOCCOCCNc1nc(N2CCN(C(=O)[C@H](CCCCN)n3cc([C@@H](N)C(C)CC)nn3)CC2)nc(N2CCN(C(=O)[C@H](Cc3cc4ccccc4[nH]3)n3cc([C@@H](N)CC(C)C)nn3)CC2)n1 (stereo partly specified) | -3% | 6% | 25µM* | 1% | -4
O=c1c2ccccc2sn1-c1ccc(S(=O)(=O)N2CCCCC2)cc1 | nt | nt | 26% | 6% | -1
O=C(COC(=O)c1cc(-c2ccco2)nc2ccccc12)NCc1ccccc1 | 13% | 1% | 45µM* | 29% | 1
COc1ccc(C2C(=O)N(C3CCC(C)CC3)CC(=O)N2Cc2ccc(C)cc2)cc1OC (stereo unspecified) | nt | nt | 6%[57.1 µM] | -2%[57.1 µM] | 7
Cc1ccc(C(=O)NC(=S)Nc2ccc(N3CCOCC3)cc2)cc1C | 0% | 7% | ? | 6%[57.1 µM] | -5
O=C1CC(N2CCN(c3ccccn3)CC2)C(=O)N1CC(c1ccccc1)c1ccccc1 (stereo unspecified) | -16% | -2% | 25µM* | -6% | -4
Cc1nc(NC2CCCCC2)c2nc(-c3ccccc3)n(CC3CCN(C)CC3)c2n1 | -1% | nt | nt | nt | nt
O=C(/C=C/c1ccc(Br)o1)OCc1ccccc1 | 0% | -3% | ? | -1% | -9
Cc1nnnn1/C(=C\c1ccccc1)C(=O)OCC(=O)NC1CCCCC1 | nt | nt | ? | -3% | -10
COCCCNC(=O)C[C@H]1C[C@@]2(C(=O)OC)C(=C[C@H](C3CCCC3)O[C@@H]2C)N(CCC2=CCCCC2)C1=O | nt | nt | nt | nt | 1
O=C1CNC(=O)/C1=C/c1ccc(Br)cc1 | 2% | 3% | 23%[11.4 µM] | -18%[11.4 µM] | 0
CCN(CC)c1ccc2c(c1)oc(=O)c1c(Cl)cc(=O)oc12 | -1% | -13% | 35µM* | 4% | ?

Screening data from PubChem BioAssay.
